According to PubChem BioAssay (Tox21):
Several values for one entry are separate records, joined by “and”; a condition that tells them apart may be missing. Equal entries are not always repeated. Records with an inconclusive call do not appear. Where a call stands in place of a potency, no number is given. A structure can be active in one record and inactive in another. Activity calls are given as the source filed them. Unless noted, calls come from the whole dose curve; as a rule, active = well fitted curve in the direction sought with a large enough effect in the repeat runs; inconclusive = weak or mixed curves; inactive = no such curve, though single readings can be large; an effect the other way counts as inactive or inconclusive.

What was measured:
[1] = qHTS assay to identify small molecule antagonists of the estrogen receptor alpha (ER-alpha) signaling pathway using the BG1 cell line in the presence of 0.1 nM 17-beta-estradiol - cell viability counter screen (AID 1259241); note: nearly all actives have a fitted effect of over 40% in size; note: potency is the fitted concentration of half-maximal effect
Outline: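 Live-cell protease activity (CellTiter-Fluor fluorescence, 30 min) was read in the same wells after VM7Luc4E2 cells had been exposed to compounds with 0.1 nM 17beta-estradiol for 22 hr at 37C.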

[2] = qHTS assay to identify small molecule antagonists of the androgen receptor (AR) signaling pathway using the MDA cell line in the presence of 0.5 nM R1881 - cell viability counter screen (AID 1259242); note: nearly all actives have a fitted effect of over 45% in size; note: potency is the fitted concentration of half-maximal effect
Outline: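 Human breast carcinoma MDA-kb2 cells, cultured without CO2, receive compounds alongside 0.5 nM (final) R1881 agonist. After 16 hr at 37C, viability is taken as live-cell protease signal.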

[3] = biological target: Estrogen receptor (Homo sapiens) (UniProt P03372); assay: qHTS assay to identify small molecule antagonists of the estrogen receptor alpha (ER-alpha) signaling pathway using the BG1 cell line in the presence of 0.1 nM 17-beta-estradiol (AID 1259244); note: nearly all actives have a fitted effect of over 50% in size; note: potency is the fitted concentration of half-maximal effect
Outline: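 Seeding of stripped-serum-adapted VM7Luc4E2 cells, 24 h attachment, compound transfer, then 0.1 nM final 17beta-estradiol; after 22 h incubation, ONE-Glo reagent and luminescence reading.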

[4] = qHTS assay to identify small molecule HDAC inhibitors (AID 1259364); note: potency is the fitted concentration of half-maximal effect;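 note: wild-type HCT-116 cells with endogenous class I/II HDAC activity; nearly all actives have a fitted effect of over 45% in size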
Outline: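 After a 2 hr compound incubation (37C, 5% CO2), HCT-116 cells seeded at 1,500/well the day before received HDAC-Glo reagent; signal read as luminescence after 30 min at room temperature.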

[5] = qHTS assay to identify small molecule HDAC inhibitors - cell viability counter screen (AID 1259365); note: nearly all actives have a fitted effect of over 50% in size; note: potency is the fitted concentration of half-maximal effect
Outline: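 HCT-116 (wild type), 1,500 cells/well, overnight 37C/5% CO2; compound in DMSO 2hr; CellTiter-Glo 30min RT; luminescence read.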

[6] = qHTS assay to identify small molecule antagonists of the sonic hedgehog signaling (Shh) pathway - cell viability counter screen (AID 1259367); note: nearly all actives have a fitted effect of over 55% in size; note: potency is the fitted concentration of half-maximal effect
Outline: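 Conditioned medium drove Shh signaling in 3T3 Gli1-Luc cells exposed to compounds at 37C and 5% CO2. Viability was determined from CellTiter-Fluor fluorescence, with reagent incubated 1 hr after 23 hr of treatment.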

[7] = qHTS assay to identify small molecule agonists of the sonic hedgehog signaling (Shh) pathway (AID 1259368; calls by dose curve;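 note: NIH/3T3-derived 3T3Gli1-Luc cells carrying a stable Gli1-driven firefly luciferase reporter; series mostly up to about 92 µM; nearly all actives have a fitted effect of over 15% in size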)
Outline: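 Stable NIH/3T3 Gli1-Luc reporter clone; 24 hr cpd exposure after a 4 hr settling period; luminescence endpoint.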

[8] = qHTS assay to identify small molecule antagonists of the sonic hedgehog signaling (Shh) pathway (AID 1259369; calls by dose curve; note: nearly all actives have a fitted effect of over 45% in size; note: potency is the fitted concentration of half-maximal effect)
Outline: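 Gli1 transcriptional reporter (firefly Luc) in NIH/3T3 background, conditioned-medium activated. 24hr exposure, luminescence endpoint.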

[9] = biological target: Estrogen receptor beta (Homo sapiens) (UniProt Q92731); assay: qHTS assay to identify small molecule agonists of the estrogen receptor beta (ER-beta) signaling pathway (AID 1259377; active = well fitted activation curve with a large enough effect in the signal ratio in the repeat runs, not every such curve was filed as active; the % refers to the signal ratio)
Outline: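 Beta-lactamase reporter readout: fluorescence of LiveBLAzer B/G FRET substrate after 2 h at room temperature, following 16 h compound treatment of ER-beta-UAS-bla HEK293T cells at 37C in 2% charcoal-stripped FBS medium.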

[10] = biological target: Estrogen receptor beta (Homo sapiens) (UniProt Q92731); assay: qHTS assay to identify small molecule antagonists of the estrogen receptor beta (ER-beta) signaling pathway (AID 1259378; active = well fitted inhibition curve with a large enough effect in the signal ratio in the repeat runs, not every such curve was filed as active; the % refers to the signal ratio; note: potency is the fitted concentration of half-maximal effect)
Outline: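 ER-beta-UAS-bla HEK293T (GripTite) cells in 2% charcoal-stripped FBS medium were preincubated 6 hr at 37C, dosed with compound, then stimulated with 1 nM E2 (final) for 16 hr; beta-lactamase reporter read by B/G FRET fluorescence after 2 hr substrate loading.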

[11] = qHTS assay to identify small molecule agonists of the androgen receptor (AR) signaling pathway in the presence of an antagonist - cell viability counter screen (AID 1259379); note: nearly all actives have a fitted effect of over 25% in size; note: potency is the fitted concentration of half-maximal effect
Outline: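 Counter screen for cell viability run in parallel with the AR agonist-mode luciferase assay. MDA-kb2 cells were co-treated with nilutamide (3.0uM final) and compounds, then incubated 16 hr at 37C, and CellTiter-Fluor fluorescence was measured.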

[12] = qHTS assay to identify small molecule agonists of the estrogen receptor beta (ER-beta) signaling pathway - cell viability counter screen (AID 1259380); note: nearly all actives have a fitted effect of over 30% in size; note: potency is the fitted concentration of half-maximal effect
Outline: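 In this qHTS counter screen, HEK293T cells carrying an ER-beta/UAS beta-lactamase reporter, grown in 2% charcoal-stripped FBS, received compound for 16 hr; ATP-based CellTiter-Glo luminescence was then read after 30 min at room temperature.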

[13] = qHTS assay to identify small molecule antagonists of the estrogen receptor beta (ER-beta) signaling pathway - cell viability counter screen (AID 1259382); note: nearly all actives have a fitted effect of over 55% in size; note: potency is the fitted concentration of half-maximal effect
Outline: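 HEK293T ER-beta-UAS-bla, 2% charcoal-stripped FBS; compounds + 1nM E2 16 hr 37C; CellTiter-Glo luminescence, 30 min RT.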

[14] = biological target: Estrogen receptor (Homo sapiens) (UniProt P03372); assay: qHTS assay to identify small molecule agonists of the estrogen receptor alpha (ER-alpha) signaling pathway in the presence of an antagonist (AID 1259383; calls by dose curve; note: nearly all actives have a fitted effect of over 15% in size; note: potency is the fitted concentration of half-maximal effect; for activation: top concentration of the series differs between compounds)
Outline: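 ER-alpha agonism measured under antagonist challenge: 10.0nM ICI-182,780 (final) plus compound, 15 concentrations, 22hr, VM7Luc4E2 ERE-luciferase cells. Read by luminescence.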

[15] = qHTS assay to identify small molecule agonists or antagonists of the thyroid stimulating hormone receptor (TSHR) signaling pathway - wild type cell line counter screen (AID 1259384; calls by dose curve)
Outline: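 Wild-type HEK293 cells were plated 18 h at 37 C/5% CO2, pin-dosed with compound plus Ro20-1724 medium, held 30 min at room temperature, then given cAMP-d2 and anti-cAMP-cryptate; fluorescence was read after 1 h. Fifteen concentrations, triplicate.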

[16] = biological target: Thyrotropin receptor (Homo sapiens) (UniProt P16473); assay: qHTS assay to identify small molecule antagonists of the thyroid stimulating hormone receptor (TSHR) signaling pathway (AID 1259385; calls by dose curve; note: nearly all actives have a fitted effect of over 20% in size)
Outline: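 TSHR-HEK293 cells were plated and held 18 h at 37C/5% CO2, then given compound plus Ro20-1724 and stimulated with TSH at 1.5 ng/mL final. After 30 min at room temperature, cAMP was detected with cAMP-d2/anti-cAMP-cryptate (1 h) by fluorescence.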

[17] = qHTS assay to identify small molecule agonists of the estrogen receptor alpha (ER-alpha) signaling pathway in the presence of an antagonist - cell viability counter screen (AID 1259386);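 note: cells exposed to compounds for 22 h at 37 °C before the viability read; nearly all actives have a fitted effect of over 30% in size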; note: potency is the fitted concentration of half-maximal effect
Outline: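 Steps: 5-day stripped-FBS culture; seed and incubate 24hr; add ICI-182,780 (10.0nM final); pin 15-point compound titration; incubate 22hr at 37C; add CellTiter-Fluor at 21hr; read fluorescence.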

[18] = qHTS assay to identify small molecule phospholipidosis (PLD) inducers (AID 1259344; active = well fitted curve in the direction sought with a large enough effect; an effect the other way counts as inactive or inconclusive)
Outline: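 After 4 h attachment on collagen I, HepG2 cells were dosed with compound alongside LipidTOX Red, kept 24 h at 37 C, fixed, and imaged for lamellar phospholipid pits.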

[19] = qHTS assay to identify small molecule agonists of the sonic hedgehog signaling (Shh) pathway - cell viability counter screen (AID 1259366); note: nearly all actives have a fitted effect of over 50% in size; note: potency is the fitted concentration of half-maximal effect
Outline: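 CellTiter-Fluor fluorescence read-out, 1 hr at 37C, added after 23hr compound exposure. Cells: 3T3 Gli1-Luc, an NIH/3T3 clone with stably integrated Gli1-Luc reporter, plated 4hr before compound.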

[20] = biological target: Androgen receptor (Homo sapiens) (UniProt P10275); assay: qHTS assay to identify small molecule agonists of the androgen receptor (AR) signaling pathway in the presence of an antagonist (AID 1259381; calls by dose curve; note: nearly all actives have a fitted effect of over 15% in size)
Outline: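 AR antagonist background: nilutamide 3.0uM final. Cell line: MDA-kb2, MMTV-driven luciferase, responsive to both AR and GR. Exposure 16hr, 37C, no CO2; ONE-Glo luminescence.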

Chain of Androgen receptor (Homo sapiens) (P10275 whole entry, looked up): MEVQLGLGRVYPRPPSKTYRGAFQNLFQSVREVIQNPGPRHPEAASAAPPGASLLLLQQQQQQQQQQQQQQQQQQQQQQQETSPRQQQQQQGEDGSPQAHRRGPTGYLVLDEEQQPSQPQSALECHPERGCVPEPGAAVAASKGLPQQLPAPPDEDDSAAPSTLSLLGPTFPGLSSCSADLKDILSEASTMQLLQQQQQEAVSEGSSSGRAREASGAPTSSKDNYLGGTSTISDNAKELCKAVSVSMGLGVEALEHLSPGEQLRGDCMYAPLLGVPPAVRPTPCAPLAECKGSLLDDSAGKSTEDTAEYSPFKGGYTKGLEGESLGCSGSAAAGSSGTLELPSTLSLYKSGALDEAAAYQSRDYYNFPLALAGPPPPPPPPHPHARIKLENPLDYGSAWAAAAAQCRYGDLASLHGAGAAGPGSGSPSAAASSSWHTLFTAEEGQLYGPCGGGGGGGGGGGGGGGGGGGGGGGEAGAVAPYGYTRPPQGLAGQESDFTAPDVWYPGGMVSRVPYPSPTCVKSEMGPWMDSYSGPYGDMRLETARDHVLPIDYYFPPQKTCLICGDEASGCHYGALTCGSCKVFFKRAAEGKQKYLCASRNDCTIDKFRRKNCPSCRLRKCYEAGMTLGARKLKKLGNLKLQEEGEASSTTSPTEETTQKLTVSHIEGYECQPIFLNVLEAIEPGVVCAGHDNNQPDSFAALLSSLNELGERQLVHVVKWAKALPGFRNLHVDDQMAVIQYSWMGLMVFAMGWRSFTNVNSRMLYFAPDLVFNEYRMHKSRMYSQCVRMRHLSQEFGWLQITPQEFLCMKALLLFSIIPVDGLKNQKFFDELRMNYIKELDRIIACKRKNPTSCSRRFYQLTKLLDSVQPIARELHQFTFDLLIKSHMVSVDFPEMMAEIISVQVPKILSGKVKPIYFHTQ
Chain of Thyrotropin receptor (Homo sapiens) (P16473 whole entry, looked up): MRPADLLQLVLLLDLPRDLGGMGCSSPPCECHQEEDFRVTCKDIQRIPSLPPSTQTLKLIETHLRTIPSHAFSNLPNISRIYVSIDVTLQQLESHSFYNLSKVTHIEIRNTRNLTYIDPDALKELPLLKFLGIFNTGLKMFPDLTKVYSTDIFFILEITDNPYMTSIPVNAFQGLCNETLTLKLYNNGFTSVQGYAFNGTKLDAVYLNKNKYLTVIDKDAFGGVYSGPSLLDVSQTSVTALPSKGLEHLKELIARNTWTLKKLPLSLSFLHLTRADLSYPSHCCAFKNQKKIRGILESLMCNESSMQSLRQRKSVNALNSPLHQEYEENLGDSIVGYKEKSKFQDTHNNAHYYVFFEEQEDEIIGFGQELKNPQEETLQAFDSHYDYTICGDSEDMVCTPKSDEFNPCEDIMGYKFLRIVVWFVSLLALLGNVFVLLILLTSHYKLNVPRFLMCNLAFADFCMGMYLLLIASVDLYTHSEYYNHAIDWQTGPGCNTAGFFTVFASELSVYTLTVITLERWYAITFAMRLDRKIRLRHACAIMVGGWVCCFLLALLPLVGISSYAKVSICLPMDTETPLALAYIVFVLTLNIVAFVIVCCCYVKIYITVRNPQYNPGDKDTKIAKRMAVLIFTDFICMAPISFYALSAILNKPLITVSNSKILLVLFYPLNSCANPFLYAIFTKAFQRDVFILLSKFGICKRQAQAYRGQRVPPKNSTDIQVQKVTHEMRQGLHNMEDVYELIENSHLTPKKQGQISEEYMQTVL
Chain of Estrogen receptor beta (Homo sapiens) (Q92731 whole entry, looked up): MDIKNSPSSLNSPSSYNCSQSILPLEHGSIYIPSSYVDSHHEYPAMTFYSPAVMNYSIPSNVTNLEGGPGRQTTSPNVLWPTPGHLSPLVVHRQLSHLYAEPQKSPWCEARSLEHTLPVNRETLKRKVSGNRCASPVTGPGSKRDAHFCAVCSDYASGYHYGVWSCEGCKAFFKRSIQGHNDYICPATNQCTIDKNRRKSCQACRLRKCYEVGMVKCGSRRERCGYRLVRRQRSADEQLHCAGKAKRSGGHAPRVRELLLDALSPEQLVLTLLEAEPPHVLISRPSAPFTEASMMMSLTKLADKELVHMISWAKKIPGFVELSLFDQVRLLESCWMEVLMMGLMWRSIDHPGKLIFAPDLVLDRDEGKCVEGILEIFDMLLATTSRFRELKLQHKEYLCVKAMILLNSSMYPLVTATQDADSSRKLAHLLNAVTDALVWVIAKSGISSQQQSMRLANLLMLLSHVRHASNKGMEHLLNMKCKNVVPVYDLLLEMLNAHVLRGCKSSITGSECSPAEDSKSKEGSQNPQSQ
Chain of Estrogen receptor (Homo sapiens) (P03372 whole entry, looked up): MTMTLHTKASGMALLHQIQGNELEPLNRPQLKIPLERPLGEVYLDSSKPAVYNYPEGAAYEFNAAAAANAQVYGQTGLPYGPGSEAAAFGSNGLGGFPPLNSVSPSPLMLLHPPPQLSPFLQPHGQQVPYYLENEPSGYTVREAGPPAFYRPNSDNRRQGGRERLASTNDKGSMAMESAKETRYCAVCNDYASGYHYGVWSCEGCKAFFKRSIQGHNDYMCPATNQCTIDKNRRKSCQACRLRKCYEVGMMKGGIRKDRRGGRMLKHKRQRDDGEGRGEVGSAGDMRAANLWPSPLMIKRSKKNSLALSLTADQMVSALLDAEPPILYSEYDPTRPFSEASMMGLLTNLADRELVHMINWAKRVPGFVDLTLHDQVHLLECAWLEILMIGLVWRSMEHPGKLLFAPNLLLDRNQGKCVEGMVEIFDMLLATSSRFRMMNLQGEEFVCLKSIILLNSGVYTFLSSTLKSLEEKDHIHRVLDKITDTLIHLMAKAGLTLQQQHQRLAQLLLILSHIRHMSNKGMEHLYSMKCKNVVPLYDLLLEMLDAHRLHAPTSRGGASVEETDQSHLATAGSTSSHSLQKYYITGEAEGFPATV

SMILES | Potency [1] | Potency [2] | Potency [3] | Potency [4] | Potency [5] | Potency [6] | Potency [7] | Potency [8] | Potency [9] | Potency [10] | Potency [11] | Potency [12] | Potency [13] | Potency [14] | Potency [15] | Potency [16] | Potency [17] | outcome [18] | Potency [19] | outcome [20]
Cc1ccc([N+](=O)[O-])cc1 | inactive | inactive | inactive | inactive | inactive | inactive | inactive | inactive | inactive | inactive | inactive | inactive | inactive | inactive | inactive | inactive | inactive |  |  | 
N#Cc1cccnc1 | inactive | inactive | inactive | inactive | inactive | inactive | inactive | inactive | inactive | inactive | inactive | inactive | inactive | inactive | inactive | inactive | inactive |  |  | 
O=C1Nc2ccc(Cl)cc2C(c2ccccc2)=NC1O (stereo not given) | inactive | inactive |  | inactive | inactive | inactive | inactive |  | inactive | inactive | inactive | inactive | inactive |  | inactive | inactive | inactive | inactive | inactive | 
COc1ccc(C=O)cc1OC | inactive | inactive | inactive | inactive | inactive | inactive |  | 24.6 µM (active) | inactive | inactive | inactive | inactive | inactive | inactive |  |  | inactive |  |  | 
CCOP(=S)(OCC)SCn1c(=O)oc2cc(Cl)ccc21 | inactive | inactive | inactive | inactive | inactive | inactive | inactive |  | inactive |  | inactive | inactive | inactive | inactive | inactive |  | inactive |  |  | 
CC(C)CON=O | inactive | inactive | inactive | inactive | inactive | inactive | inactive | inactive | inactive | inactive | inactive | inactive | inactive | inactive | inactive | inactive | inactive |  |  | 
CCCCCCCC[N+](C)(CCCCCCCC)CCCCCCCC | 24.3 µM (active) and 27.3 µM (active) and 48.6 µM (active) | 17.2 µM (active) and 3.44 µM (active) and 15.4 µM (active) | 1.22 µM (active) and 15.4 µM (active) | inactive | inactive and 61.1 µM (active) | 61 µM (active) and 10.9 µM (active) and 24.3 µM (active) |  | 193 nM (active) and 48.6 nM (active) and 306 nM (active) |  | 17.2 µM (active) | 12.2 µM (active) and 2.73 µM (active) and 24.3 µM (active) | 12.2 µM (active) and 27.3 µM (active) and 30.6 µM (active) | 12.2 µM (active) and 43.3 µM (active) and 24.3 µM (active) | inactive | inactive | inactive | 21.6 µM (active) and 6.87 µM (active) and 30.6 µM (active) |  | 48.5 µM (active) and 9.7 µM (active) and 19.3 µM (active) | 
O=[N+]([O-])c1ccc(Cl)c([N+](=O)[O-])c1 | 27.7 µM (active) and 54.5 µM (active) | 24.7 µM (active) and 21.7 µM (active) | 31.1 µM (active) and 43.3 µM (active) | inactive |  | 3.92 µM (active) and 10.9 µM (active) | inactive | 1.1 µM (active) and 6.86 µM (active) |  |  | 22 µM (active) and 21.7 µM (active) | 27.7 µM (active) and 27.3 µM (active) | 27.7 µM (active) and 27.3 µM (active) | inactive | inactive | inactive | 31.1 µM (active) and 27.3 µM (active) |  |  | inactive
CC(C)=CC1C(C(=O)OCN2C(=O)C3=C(CCCC3)C2=O)C1(C)C (stereo not given) | inactive | inactive |  | inactive | inactive | inactive | inactive | inactive |  |  | inactive |  | inactive |  | inactive | inactive | inactive | inactive | inactive | inactive
Cc1cccc(N=Nc2ccc(N(C)C)cc2)c1 | 27.3 µM (active) | inactive | inactive | 3.5 µM (active) and 6.86 µM (active) | inactive |  |  | inactive | inactive | inactive | 39.2 µM (active) and 30.6 µM (active) | 31.2 µM (active) | inactive | 247 nM (active) and 273 nM (active) | inactive | inactive | 24.8 µM (active) and 24.3 µM (active) |  |  | 
O=NN1CCOCC1 | inactive | inactive | inactive | inactive | inactive | inactive | inactive | inactive | inactive | inactive | inactive | inactive | inactive | inactive | inactive | inactive | inactive |  |  | 
ClC(Cl)=C(Cl)C(Cl)=C(Cl)Cl | inactive | inactive | inactive | inactive | inactive | inactive |  | inactive |  |  | inactive | inactive | inactive | inactive | inactive | inactive | inactive |  | inactive | 
CCOS(=O)(=O)OCC | inactive | inactive | inactive | inactive | inactive | inactive | inactive | inactive | inactive | inactive | inactive | inactive | inactive | inactive | inactive | inactive | inactive |  |  | 
